Source: PubChem
In the library only some 5.3% were active in any assay of this set; here they are far more common.
PfM18AAP inh: PfM18AAP inhibitors, malaria aminopeptidase, primary screen, biochemical, QFRET, recombinant enzyme; M18 aspartyl aminopeptidase (Plasmodium falciparum 3D7); H-Glu-NHMec fluorogenic cleavage; inhibition, % at 7.35 µM; 290,000 compounds, 1.2% hits; AID 1822, 2009;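 active = inhibition above the campaign mean inhibition over all tested compounds plus 3 SD, cut at about 28% in these data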;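 note: 0% = plate median of test compound wells and 100% = 2 mM ZnCl2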
ALR inh: inhibitors of human ALR sulfhydryl oxidase, primary screen, biochemical, H2O2 detection, HRP-luminol luminescence, single point | 290,000 compounds, 3.8% hits | purified ALR, DTT oxidation | inhibition, % (test concentration not listed);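 active = mean replicate inhibition above about 79%, with every replicate also reaching it, limit read from the data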
Target sequence (P55789 whole entry, looked up): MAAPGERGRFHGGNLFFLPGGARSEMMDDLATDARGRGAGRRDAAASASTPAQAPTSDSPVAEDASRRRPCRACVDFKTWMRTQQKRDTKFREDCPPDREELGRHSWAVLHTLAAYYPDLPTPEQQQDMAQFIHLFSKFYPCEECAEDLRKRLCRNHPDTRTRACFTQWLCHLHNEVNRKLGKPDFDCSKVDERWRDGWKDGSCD
HIF act: HIF pathway transcriptional activators, primary screen, cell-based, U2OS HRE-luciferase, luminescence. 300,000 compounds, 0.32% hits. activation, % at 7.5 µM (by protocol). U2OS HRE-luciferase reporter; normalized: DMSO 0%, desferrioxamine 100%;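 active = mean activation of at least 10% of the iron chelator positive control signal, with at least half of replicates also reaching 10%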
SUMO Mot1 rescue: yeast Mot1-301 growth rescue at high temperature, primary screen, SUMOylation pathway inhibitor project, S. cerevisiae, ATP luminescence, 38.5C; S. cerevisiae Mot1-301 growth rescue; percent above DMSO median, 100 means doubled; growth rescue, % at 18.8 µM; 320,000 compounds, 1% hits;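 active = every valid replicate shows activation above 250% relative to neutral control wells; inactive = the rest, any valid replicate at or below 250%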;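 note: OY570 slx delta 5 strain wells were the positive control but not used for scaling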
The depositor's hits bear a star; nt = no result shown.

SMILES	PfM18AAP inh	ALR inh	HIF act	SUMO Mot1 rescue
CCc1ccc(C(=O)Cn2ccsc2=N)cc1	4.6	24.1	4.0	8.7
C=CCn1c(SCC(=O)N(CC)C2CCS(=O)(=O)C2)nc2cc(C(=O)O)ccc2c1=O (configuration not stated)	nt	-2.7	nt	4.1
C=CCN1CCc2c(cc(O)c(O)c2Br)[C@@H](c2ccccc2)C1	nt	98.8*	-0.4	13.1
CCN(CCNC(=O)C1CCN(Cc2nc(-c3cccc(Cl)c3)oc2C)CC1)c1ccccc1	10.0	98.5*	-1.0	-28.3
Cc1ccc(-c2nnn(CC(=O)N(CC(=O)NC(C)C)c3cnc4ccccc4c3)n2)o1	11.0	-2.3	0.1	-15.4
COCCn1c(-c2ccc(OC)cc2)cnc1SCC(=O)Nc1ccc(OC)cc1OC	-2.4	nt	21.5*	9.2
Cc1ccc(NC2CCCN(C(=O)c3cccc(-c4ncc[nH]4)c3)C2)cc1C (configuration not stated)	1.2	97.1*	0.2	43.6
Cn1cnnc1SCC(C)(C)NS(=O)(=O)c1ccc(Cl)cc1	1.0	-23.3	-0.4	-3.9
CCN(CC)c1ccc(CNc2nc3ccccc3n2C)cc1	3.6	98.0*	3.2	-20.7
CCCOc1ccc(C(=O)Nc2ccc(S(=O)(=O)Nc3cc(C)nc(C)n3)cc2)cc1	1.8	96.1*	-0.4	-14.8
COc1ccc(S(=O)(=O)Nc2ccc(S(=O)(=O)N3CCCCC3)cc2)cc1	1.6	97.5*	0.3	4.6
Cc1ccc(-c2nc(C)sc2CC(=O)Nc2nnc(C)s2)cc1	1.1	97.5*	-0.6	1.6
CC(=O)c1ccc(N(C(=O)c2csnn2)C(C(=O)NC(C)(C)C)c2cccs2)cc1 (configuration not stated)	-3.0	-5.5	34.7*	2.1
CC1(C)CCN2CCC(C)(C)c3c(O)ccc1c32	4.1	31.0	3.4	39.8
COc1ccc(/C(C)=N/NC(=O)Cn2nc([N+](=O)[O-])cc2C)cc1	1.3	1.8	-0.4	61.2
CC(=O)NC(c1ccc(C(C)C)cc1)c1ccc2cccnc2c1O (configuration not stated)	8.0	-8.6	163.3*	32.6
CC(=O)Nc1cccc(C(=O)/C=C/c2ccc(N(C)C)cc2)c1	3.6	99.1*	nt	-13.3
CN(C)C(CNS(=O)(=O)c1cc([N+](=O)[O-])ccc1Cl)c1ccco1 (configuration not stated)	nt	-22.0	nt	-0.9
O=C(O)c1ccccc1C(=O)Nc1ccc(-c2csc(-c3ccccc3)n2)cc1	-12.3	98.6*	3.4	21.2
O=C(NC1CCCCC1)c1ccc(-c2cccc([N+](=O)[O-])c2)o1	-9.2	94.3*	3.8	-16.4
Cc1cccc(NC(=O)CSc2nc3nc(C)cc(C)c3c(=O)[nH]2)c1	5.5	43.8	nt	7.6
CCOCc1cnc(C)nc1NCC(=O)c1c(C)n(C)c2ccc(OC)cc12	11.8	nt	0.1	nt
CC(=O)Nc1ccc(NC(=O)Cn2nc(C(=O)Nc3ccc(C)cc3)ccc2=O)cc1	3.1	-2.1	0.2	-12.4
CCc1c(C)nc(SCC(=O)NNC(=O)Cc2ccc(OC)cc2)[nH]c1=O	29.0*	0.1	-0.1	1.9
O=C(O)c1ccccc1Nc1ccc([N+](=O)[O-])cc1	-11.9	9.1	0.9	-17.3
SMILES	PfM18AAP inh	ALR inh	HIF act	SUMO Mot1 rescue
COc1ccc(N2CCN(C(=O)CCNC(=O)Cn3ccc4ccccc4c3=O)CC2)cc1	10.8	85.3*	0.0	18.9
Oc1ccc(N2CCN(C(c3ccncc3)c3nnnn3C3CCCC3)CC2)cc1 (configuration not stated)	37.0*	99.5*	-2.4	3.7
O=c1oc2cc(O)ccc2c2ccccc12	-2.4	88.0*	-0.1	254.5
CCC1=NN2C(=N)/C(=C/c3ccc(OS(=O)(=O)c4ccccc4)cc3)C(=O)N=C2S1	-3.7	-11.6	-0.1	-7.1
COc1cc(/C=N/NC(=O)Cn2cnc3c2c(=O)n(C)c(=O)n3C)ccc1O	9.4	99.8*	-0.3	-6.6
Cc1ccc(N=C(NOC(=O)c2ccccc2)c2nonc2N)c(C)c1	6.3	nt	-0.1	52.1
CN(C)c1oc(-c2ccc(Cl)cc2)nc1S(=O)(=O)c1ccccc1	-0.3	0.6	0.1	330.2
Cc1ccc(CC(=S)N2CCOCC2)cc1	28.7*	-1.2	0.2	17.4
CC12CCC(=O)N1C(C(=O)Nc1ccc(Br)cc1Cl)CS2 (configuration not stated)	-5.8	-6.7	-0.2	-10.9
COc1cc(NC(=O)Nc2cccc(C(C)=O)c2)cc(OC)c1OC	1.9	98.4*	1.0	8.1
COc1ccc(NC(=O)COC(=O)CC2CC3CCC2C3)c([N+](=O)[O-])c1 (configuration not stated)	-5.5	nt	0.1	6.6
COCc1ccc(C(=O)N2CCCC(Nc3ccc4c(c3)OCCO4)C2)o1 (configuration not stated)	8.1	98.7*	-0.4	5.2
Cc1ccccc1/C=N/n1c(-c2ccccn2)n[nH]c1=S	2.5	nt	-0.5	-14.2
CC(C)c1ccc(S(=O)(=O)/N=C2/C=C(Sc3ncn[nH]3)C(=O)c3ccccc32)cc1	30.6*	-63.6	nt	-16.8
COC(=O)CCc1ccc(O)cc1	-2.8	14.5	0.2	-8.9
CCOC(=O)c1cc2c(=O)n3cccc(C)c3nc2n(CCOC)c1=NC(C)=O	-4.6	-6.6	-0.3	-18.5
CC(=O)N1CCN(c2ccc(Nc3nc(C)nc4c3oc3ccccc34)cc2)CC1	nt	96.2*	-0.3	-4.4
CC(C)(C)c1csc(NNC(=O)c2ccc(Br)cc2)n1	-1.6	nt	11.5*	2.7
O=C(CSc1nnc(CNC(=O)c2c(F)cccc2Cl)o1)NCc1ccc2c(c1)OCO2	-2.7	-13.3	-0.6	-7.9
CC(=O)Nc1ccc(SCC(=O)Nc2cc(C)on2)cc1	10.4	99.2*	0.2	nt
Cn1c(CCNC(=O)OC(C)(C)C)n[nH]c1=S	1.6	95.2*	-0.6	0.3
CCOC(=O)[C@H]1[C@H]2COc3ccc(C)cc3[C@@H]2N2C(=O)c3cc(C)ccc3NC(=O)[C@@]12C	nt	-0.1	nt	79.3
CN(CC(=O)Nc1ccc(F)c(F)c1F)C(=O)C1CCN(C(=O)Nc2ccccc2)CC1	nt	1.3	-0.5	2.0
CN1CCN(C2Cc3ccc(F)cc3Sc3cc(F)c(Cl)cc32)CC1 (configuration not stated)	nt	-6.0	39.3*	-68.8
COc1ccc(-c2[nH]ncc2CNCCc2ncccc2C)cc1F	-2.0	-2.0	-0.3	-16.5
Cc1nc(NCc2ccco2)c2c(C)c(C)sc2n1	8.4	97.4*	0.9	-5.1
